Candida biofilm – kills Candida albicans biofilms; inhibition, % at 6 µM; 85,000 tested, 0.14% active; C. albicans biofilm + clotrimazole, Alamar Blue;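 active = inhibition above 20%; inactive = inhibition below 20%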;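 note: preformed 24 hr biofilms exposed to compound for 48 hr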
PostGolgi ctrl – growth of the yeast control strain, post-Golgi counter-screen; inhibition, % at 10 µM; 98,000 tested, 5% active; efflux-deficient yeast background strain, growth absorbance A615, 16 h
EphB4 antag – blocks human EphB4 binding to ephrin-B2 | P54760 | EphB4 LBD / TNYL-RAW-Alexa532 peptide, fluorescence polarization | inhibition, % at 7 µM | 97,000 tested, 0.15% active;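 active = inhibition above the screen-wide mean inhibition plus 3 SD, cut at about 15% in these data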
Target sequence (P54760 whole entry, looked up, the tested form may be a part): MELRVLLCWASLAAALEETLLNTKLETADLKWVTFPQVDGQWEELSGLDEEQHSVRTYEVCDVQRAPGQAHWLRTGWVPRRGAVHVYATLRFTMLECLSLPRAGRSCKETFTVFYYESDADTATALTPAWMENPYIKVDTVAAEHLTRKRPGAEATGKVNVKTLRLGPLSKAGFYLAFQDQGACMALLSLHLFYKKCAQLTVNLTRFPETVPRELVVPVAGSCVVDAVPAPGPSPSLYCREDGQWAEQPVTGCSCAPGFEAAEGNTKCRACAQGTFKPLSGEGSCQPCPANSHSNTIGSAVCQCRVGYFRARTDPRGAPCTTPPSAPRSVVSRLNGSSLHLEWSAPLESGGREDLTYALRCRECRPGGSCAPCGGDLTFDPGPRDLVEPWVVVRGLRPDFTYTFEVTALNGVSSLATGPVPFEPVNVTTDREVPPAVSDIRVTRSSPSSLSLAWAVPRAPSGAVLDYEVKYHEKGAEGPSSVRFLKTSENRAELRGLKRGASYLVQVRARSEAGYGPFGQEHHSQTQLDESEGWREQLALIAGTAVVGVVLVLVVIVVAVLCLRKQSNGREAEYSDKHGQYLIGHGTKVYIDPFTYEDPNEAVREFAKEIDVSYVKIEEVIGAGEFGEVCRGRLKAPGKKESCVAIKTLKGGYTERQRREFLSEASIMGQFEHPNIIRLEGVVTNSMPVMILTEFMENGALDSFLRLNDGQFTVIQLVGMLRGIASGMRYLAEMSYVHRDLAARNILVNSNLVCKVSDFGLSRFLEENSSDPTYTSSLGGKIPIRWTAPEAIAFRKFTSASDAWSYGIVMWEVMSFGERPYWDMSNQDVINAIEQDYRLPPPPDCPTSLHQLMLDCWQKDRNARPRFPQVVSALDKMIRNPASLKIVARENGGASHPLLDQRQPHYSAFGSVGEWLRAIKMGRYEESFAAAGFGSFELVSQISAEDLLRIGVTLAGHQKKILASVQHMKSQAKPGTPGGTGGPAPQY
PostGolgi yeast – growth inhibition of a yeast mutant, post-Golgi transport screen; inhibition, % at 10 µM; post-Golgi transport phenotypic cell assay; 98,000 tested, 0.9% active; AID 739;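 note: yeast cells grown in 1536-well plates; yeast grown about 18 h at 30C before absorbance read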
Hits are given with their value; – = inactive; · = not tested or not shown. This is a sample that favours compounds with a hit; in the whole collection about 5.2% have one here. Cut-off read from the data, not from the text of the source, unless noted: active = inhibition above about 30%; inactive = the rest.

SMILES	Candida biofilm	PostGolgi ctrl	EphB4 antag	PostGolgi yeast
O=C1c2cnc3nc(SCc4ccc(Cl)cc4)nn3c2CC2c3ccccc3CCN12 (stereo not drawn)	·	34.8	–	–
COc1ccc(-c2nnc(CSc3nc4ccccc4c(=O)n3C)o2)cc1OC	–	–	–	31.7
c1ccc(-c2ccc(C3=Nn4c(Cn5nnc6ccccc65)nnc4SC3)cc2)cc1	·	36.2	–	–
Cc1nc(Nc2ccc(F)cc2)[nH]c(=O)c1CCC(C)C	–	32	–	–
CN1CCN(c2ccc(NC(=O)c3cccc(OCc4ccccc4)c3)cc2)CC1	–	38.8	–	–
CCCSc1nc2c(=O)[nH][nH]c(=O)c2n1Cc1ccccc1	–	·	–	·
Cc1ccc2nc3sc(C(=O)N4CCCc5ccccc54)c(N)c3cc2c1	·	50.3	–	–
COc1ccc(C2CCCN2C(=O)Nc2ccc(F)cc2)cc1OC (stereo not drawn)	–	·	·	·
COc1ccc(NC(=O)CNS(=O)(=O)c2cccc3nonc23)c(OC)c1	–	–	·	–
FC(F)(F)c1cc(-c2ccccc2)nc(NCc2cccnc2)n1	–	34	–	–
CCOC(=O)c1sc(Nc2cccc(C)c2C)nc1C	–	–	–	–
Cc1noc(C)c1S(=O)(=O)N(CC(=O)N1CCCCCC1)c1ccc(C(C)C)cc1	–	32	–	–
COc1ccc(C(=O)Nc2nc(C)c(C(=O)N(C)C)s2)cc1OC	–	33.6	–	–
CCn1c(SCC(=O)N2CCCC2)nnc1-c1ccc(S(=O)(=O)N2CCCCCC2)cc1	–	–	–	–
CCOc1ccc(OCc2ccc(C(=O)OCc3ccccn3)o2)cc1	–	–	·	–
Clc1ccc(NC2(c3nnnn3C3CCCCC3)CCCCC2)cc1	·	–	–	–
CC(CCc1ccco1)NC(=O)Nc1cccc(F)c1 (stereo not drawn)	–	–	–	–
Fc1ccc(COc2ccc(Br)cc2CNCc2ccncc2)cc1	·	94	–	103
O=C(NCc1ccccn1)c1nnc(Cc2ccc(Cl)cc2)o1	–	·	·	·
C/C(=N\OC(=O)NC1CCCCC1)c1sc(-c2ccccc2)nc1C	·	34	–	–
N#Cc1nc(-c2ccccc2F)oc1NCc1cccc2c1OCO2	–	34.2	–	–
Cc1ccc(-n2ncc3c(=O)n(CC(=O)OCc4ccccc4)cnc32)cc1	–	35.6	–	–
CCN1CCN(c2cc(C(C)(C)C)nc3c(-c4ccccc4)c(C)nn23)CC1	–	76.4	–	–
CCCc1cc(=O)oc2cc(C)cc(O)c12	–	–	–	–
CCOC(=O)CSc1nc(C(C)(C)C)cc(C(F)(F)F)c1C#N	–	–	–	–
SMILES	Candida biofilm	PostGolgi ctrl	EphB4 antag	PostGolgi yeast
O=C(O/N=C/C1=C(Cl)c2ccccc2CC1)c1ccc(F)cc1	–	–	–	–
CCOc1ccc(C(CCc2ccccc2)NC(=O)c2ccccc2OC)cc1OCC (stereo not drawn)	·	–	–	–
Cc1nc(N)sc1-c1csc(Nc2ccc(Cl)cn2)n1	–	41.7	–	–
Cc1cc(C)nc(-n2nc(C)cc2NC(=O)c2cccc(S(=O)(=O)N3CCOCC3)c2)n1	·	–	–	–
O=C(Nc1ccc2c(c1)CCC2)c1cc(S(=O)(=O)N2CCN(c3ccccc3)CC2)ccc1Cl	·	–	–	–
COCC(=O)/C=C1\Sc2ccccc2N1C	–	36.1	–	–
CCCCCCCCC[n+]1cccc2c3ccccc3ccc21	·	98	–	–
CCN(CC)S(=O)(=O)c1csc(C(=O)OCC(=O)c2ccccc2)c1	–	·	–	·
Cc1ccc(-c2nc3ccccc3s2)cc1S(=O)(=O)N1CCCC1	–	30.8	–	–
c1ccc(CNc2nc3ccccc3n3cnnc23)cc1	–	–	–	–
Cc1ccc(Cn2c(NCCc3ccccc3)nc3c2c(=O)n(C)c(=O)n3C)cc1	–	–	–	–
Cc1cnn(-c2ccc3nnc(-c4ccc(Cl)cc4)n3n2)c1	–	–	–	–
Cc1cccc(-c2noc(CN(C(=O)C(c3ccccc3)c3ccccc3)C(C)C)n2)c1	–	–	–	–
Cc1ccc(N(C(=O)CCC(=O)Nc2cc(C)on2)C(C(=O)NC2CCCC2)c2cccs2)cc1 (stereo not drawn)	–	36	–	–
CCCn1c(CCC(=O)Nc2ccccc2Cc2ccccc2)nc2cc(S(=O)(=O)N3CCOCC3)ccc21	–	–	–	–
CCc1c(C)nc2ncnn2c1N1CCC(C(=O)Nc2cccc(C(C)=O)c2)CC1	–	–	–	–
CCCC1C(C#N)=C(N)Oc2n[nH]c(C(C)(C)C)c21 (stereo not drawn)	–	–	·	–
Cn1c(C(=O)N2CCN(c3ccccn3)CC2)cc2c(=O)n(C)c3ccccc3c21	–	·	·	·
CC1CCN(C2=NC(=O)/C(=C/c3cn(-c4ccccc4)nc3-c3cccc(S(=O)(=O)N(C)C)c3)S2)CC1	·	–	–	–
COc1ccccc1-c1nnc2sc(COc3ccc(Cl)cc3)nn12	–	35	–	–
O=C(/C=C/c1cccc([N+](=O)[O-])c1)NCCN1CCOCC1	·	–	17.0	–
CC1CCCN(c2nc3c(c(=O)[nH]c(=O)n3C)n2CCCc2ccccc2)C1 (stereo not drawn)	–	35	·	–
O=C1CSC(c2cn(-c3ccccc3)nc2-c2ccccc2)N1Cc1ccco1 (stereo not drawn)	–	53.3	–	–
Cc1cccc(OCCCn2c(CCNC(=O)C(C)C)nc3ccccc32)c1	·	·	–	·
COc1c(C)cc(Br)cc1C(=O)Nc1cccc(-c2nc3ncccc3o2)c1	·	41	–	–
SMILES	Candida biofilm	PostGolgi ctrl	EphB4 antag	PostGolgi yeast
CCCn1c2ccccc2c2nnc(SCC(=O)OCC)nc21	–	39	–	–
Cn1c(=O)c2c(nc(NCc3ccccc3)n2Cc2ccc(F)cc2)n(C)c1=O	–	39.0	–	–
CCc1ccc(-c2nn(-c3ccccc3)cc2C2SCC(=O)N2Cc2ccco2)cc1 (stereo not drawn)	–	–	–	–
COc1ccc(C(=O)CSc2nc(N)nc(SC)c2C#N)cc1	–	33	–	–
Cc1cccc2c(SCC(=O)NCC3CCCO3)nc(-c3ccc(F)cc3)nc12 (stereo not drawn)	·	–	–	–
COc1ccccc1N1CCN(CC(O)c2ccc3cc[nH]c3c2)CC1 (stereo not drawn)	–	–	–	39.1
CCCC(c1nnnn1C1CCCC1)N1CCN(c2ccccc2F)CC1 (stereo not drawn)	–	66.6	–	–
O=C(CSc1nc(C2CC2)nc2ccccc12)N1c2ccccc2Sc2ccc(C(F)(F)F)cc21	·	–	–	–
CC(C)(C)S(=O)(=O)c1ccc(S(=O)(=O)C(C)(C)C)s1	–	·	–	·
O=C1c2ccccc2C(=O)N1CC(O)Cn1nnc2ccccc21 (stereo not drawn)	–	–	–	–
CC1(C)NC(=O)N(CCCCOc2ccc3ccccc3c2Cl)C1=O	–	41	–	–
Cc1nc2cc(-c3ccc(Cl)cc3)nn2c(C)c1CCC(=O)NCc1ccco1	–	32	–	–
CCOC(=O)c1c(NS(=O)(=O)Cc2ccccc2)sc2c1CCCC2	–	36	–	–
O=C(c1cc(-c2ccc(O)cc2)on1)N1CCc2ccccc2C1	–	–	–	–
Cc1cc(Cl)ccc1OCCCC(=O)Nc1cccnc1	–	–	–	33.8
c1ccc(CCn2nnnc2C(c2cccnc2)N2CCN(c3ccccc3)CC2)cc1 (stereo not drawn)	–	43.0	–	61.5
Cc1c(C(=O)OC2CCCCC2)sc2nc[nH]c(=O)c12	–	59	–	–
CCN(CC)S(=O)(=O)c1csc(C(=O)NCc2ccccc2)c1	–	–	–	–
Cn1c(NCC(O)CO)nc2c1c(=O)n(Cc1ccc(Cl)c(Cl)c1)c(=O)n2C (stereo not drawn)	–	–	–	–
CCCCn1c(=O)n(CC(=O)Nc2ccc(OC)c(Cl)c2)c(=O)c2c1nc(CO)n2CCC	·	–	–	–
CCN1C(=O)S/C(=C\c2ccc(N3CCOCC3)cc2C)C1=O	·	35.3	–	–
